Where a name gives a salt, the structure may show the parent alone. ± gives the standard deviation of the averaged measurements. The full ranking holds about 3,200 compounds; the median of “nuclei count (viability) relative to DMSO” is about 99, and the lowest 2% start at about 16. For the sample, the lowest values were picked, then their nearest neighbours and some compounds at random.
Each compound was assayed on U2OS (assay: nuclei count (viability) relative to DMSO (% of DMSO); higher = more viable cells). Settings: 10 µM; 24 h.
Description: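 Primary image-based screen in U2OS cells: compounds at 10 uM for 24 h, then a 1 h o-propargyl-puromycin (OPP) pulse, click labelling, and high-throughput microscopy. Mean cytoplasmic OPP intensity and nuclei count were normalised to DMSO wells within each plate (DMSO = 100) and averaged over triplicate plates.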

Question: For `Oc1ccc2c3c1O[C@H]1c4[nH]c5c(c4C[C@@]4(O)[C@@H](C2)N(CC2CC2)CC[C@]314)C[C@@]1(O)[C@H]2Cc3ccc(O)c4c3[C@@]1(CCN2CC1CC1)[C@H]5O4` [nor-Binaltorphimine dihydrochloride], which nuclei count is on record?
Answer: 99.1

Question: For `O=C1/C(=C/c2ccccc2)C[C@@]2(O)[C@H]3Cc4ccc(O)c5c4[C@@]2(CCN3CC2CC2)[C@H]1O5` [BNTX maleate], which nuclei count is on record?
Answer: 3.38

Question: How did the nuclei count turn out when `O=C1CC[C@@]2(O)[C@H]3Cc4ccc(O)c5c4[C@@]2(CCN3CC2CC2)[C@H]1O5` [Naltrexone hydrochloride dihydrate] was run?
Answer: 105

Question: With `CC(=O)O[C@H]1CC[C@@]2(C)C(=CC[C@@H]3[C@@H]2CC[C@]2(C)C(=O)CC[C@@H]32)C1` [Dehydroisoandosterone 3-acetate] as the compound, how does the nuclei count read?
Answer: 96.3

Question: For `C[C@@H]1CC[C@@]2(OC1)O[C@H]1C[C@H]3[C@@H]4CC=C5C[C@@H](O[C@@H]6O[C@H](CO)[C@@H](O[C@@H]7O[C@@H](C)[C@H](O)[C@@H](O)[C@H]7O)[C@H](O)[C@H]6O[C@@H]6O[C@@H](C)[C@H](O)[C@@H](O)[C@H]6O)CC[C@]5(C)[C@H]4CC[C@]3(C)[C@H]1[C@@H]2C` [Dioscin (Collettiside III)], which nuclei count is on record?
Answer: 9.01

Question: `CCN(CC)CCO[C@H]1CC[C@@]2(C)C(=CC[C@@H]3[C@@H]2CC[C@]2(C)C(=O)CC[C@@H]32)C1` was tested. Which nuclei count did it give?
Answer: 97

Question: `CO[C@@H]1[C@H](OC(=O)NC(=O)CCl)CC[C@]2(CO2)[C@H]1[C@@]1(C)O[C@@H]1CC=C(C)C` was tested. Which nuclei count did it give?
Answer: 92.6

Question: With `Cc1onc(O)c1C[C@H](N)C(=O)O` as the compound, how does the nuclei count read?
Answer: 102

Question: How did the nuclei count turn out when `CCC(=O)CCCCC[C@@H]1NC(=O)[C@H]2CCCCN2C(=O)[C@H]([C@@H](C)CC)NC(=O)[C@H](Cc2cn(OC)c3ccccc23)NC1=O` [Apicidin] was run?
Answer: 54.1 ± 37

Question: `CN(C(=O)Cc1ccccc1)C(CN1CCCC1)c1ccccc1` (stereo unspecified) [N-MPPP Hydrochloride] was tested. Which nuclei count did it give?
Answer: 87.9

Question: For `CN[C@@H]1C[C@H]2O[C@@](C)([C@@H]1OC)n1c3ccccc3c3c4c(c5c6ccccc6n2c5c31)C(=O)NC4` [Staurosporine], which nuclei count is on record?
Answer: 10.1

Question: Which nuclei count does the source give for `O=C1NC(=O)c2c1c1c3ccccc3n3c1c1c2c2ccccc2n1[C@H]1CC[C@@H]3O1` here?
Answer: 60.9

Question: How did the nuclei count turn out when `O=C1CN=C(c2cccc(Br)c2)c2oc3ccccc3c2N1` was run?
Answer: 78.5

Question: Which nuclei count does the source give for `Clc1ccccc1C(c1ccccc1)(c1ccccc1)n1cccn1` here?
Answer: 102

Question: Which nuclei count does the source give for `CC(C)(c1ccc(OCC2CO2)cc1)c1ccc(OCC2CO2)cc1` (stereo unspecified) here?
Answer: 86.6 ± 6.1

Question: For `CCN1C[C@]2(COC(=O)c3ccccc3N3C(=O)C[C@H](C)C3=O)CC[C@H](OC)[C@@]34[C@@H]5C[C@H]6[C@H](OC)[C@@H]5[C@](O)(C[C@@H]6OC)[C@](O)([C@@H](OC)[C@H]23)[C@@H]14` [Methyllycaconitine citrate], which nuclei count is on record?
Answer: 109

Question: For `CC(=O)N1CC[N+](C)(C)CC1` [4-Acetyl-1,1-dimethylpiperazinium iodide], which nuclei count is on record?
Answer: 103

Question: How did the nuclei count turn out when `COc1cc([C@@H]2c3cc4c(cc3[C@H](O)[C@H]3COC(=O)[C@H]23)OCO4)cc(OC)c1OC` [Podophyllotoxin] was run?
Answer: 15.6

Question: How did the nuclei count turn out when `CC(C(=O)OC1CC2CCC(C1)N2C)c1ccc(Br)cc1` (stereo unspecified) [PG-9 maleate] was run?
Answer: 98.8

Question: With `O=C1Nc2cc(Cl)c(Cl)cc2N2CCNCC12` (stereo unspecified) as the compound, how does the nuclei count read?
Answer: 95.9

Question: For `CC12NC(Cc3ccccc31)c1ccccc12` (single isomer, unassigned; (+)) [(+)-MK 801 maleate], which nuclei count is on record?
Answer: 94.2

Question: How did the nuclei count turn out when `O=C(CCCN1CCC2(CC1)C(=O)N(Cc1cccc(F)c1)CN2c1ccccc1)c1ccc(F)cc1` [3'-Fluorobenzylspiperone maleate] was run?
Answer: 29.4

Question: With `COc1ccc(C[C@H]2NC[C@H](O)[C@H]2OC(C)=O)cc1` [Anisomycin] as the compound, how does the nuclei count read?
Answer: 12.5 ± 8.3

Question: `CC(C)n1cnc2c(C(=O)N[C@H]3CN4CCC3CC4)cc(Cl)cc21` was tested. Which nuclei count did it give?
Answer: 96.2

Question: With `CCCCC/C=C\C/C=C\C/C=C\C/C=C\CCCC(=O)Nc1ccc(O)cc1` as the compound, how does the nuclei count read?
Answer: 97

Question: `COc1cc2c(cc1O)C(CCc1ccc(Cl)cc1)N(C)CC2` (stereo unspecified) was tested. Which nuclei count did it give?
Answer: 104

Question: For `CC1(C)CCCC(C)(C)N1[O]`, which nuclei count is on record?
Answer: 91.7

Question: `CC(C)(Cc1c[nH]c2ccc(Cl)cc12)NCCOc1ccccc1OCC1CC1` was tested. Which nuclei count did it give?
Answer: 11.3

Question: With `N#CC(C#N)=Cc1ccc(O)cc1` [Tyrphostin 8] as the compound, how does the nuclei count read?
Answer: 102

Question: How did the nuclei count turn out when `COc1ccc(C(=O)c2c(C)n(CCN3CCOCC3)c3cc(I)ccc23)cc1` was run?
Answer: 80

Question: For `C[CH2][Hg][S]c1ccccc1C(=O)[O-].[Na+]` [Thimerosal], which nuclei count is on record?
Answer: 5.97

Question: With `CC(=O)C1=C(O)[C@@H]2[C@H]3c4c[nH]c5cccc(c45)C[C@H]3C(C)(C)N2C1=O` [Cyclopiazonic Acid] as the compound, how does the nuclei count read?
Answer: 90.3

Question: `CC(=O)C1=C(O)[C@@H]2[C@H]3c4c[nH]c5cccc(c45)C[C@H]3C(C)(C)N2C1=O` [Cyclopiazonic acid] was tested. Which nuclei count did it give?
Answer: 75.5

Question: `CC(C)(O)[C@H]1O[C@H]2CC[C@@]3(C)[C@@](O)(CC[C@H]4Cc5c([nH]c6ccccc56)[C@@]43C)C2=CC1=O` [Paxilline] was tested. Which nuclei count did it give?
Answer: 91.2 ± 11

Question: How did the nuclei count turn out when `CN1C(=O)[C@]23CC4=CC=C[C@H](O)[C@H]4N2C(=O)[C@@]1(CO)SS3` [Gliotoxin] was run?
Answer: 36

Question: `Cc1ccc(C[N+](C)(C)C)o1` [5-Methylfurmethiodide] was tested. Which nuclei count did it give?
Answer: 91.6
